Activity calls are given as the source filed them.
Experiments:
[1] = system: Wnt5a (protein binding on small-molecule microarray); test: Wnt5a binders on small-molecule microarray, primary screen, biophysical, 635/667 nm fluorescence (AID 1142); conditions: 635 nm fluorescence, higher = more signal;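 also: fluorescence read at 667 nm with signal to noise per printed feature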
[2] = cell viability in Huh7 cells, primary screen, cytotoxicity control for HCV replication inhibitor project, CellTiter-Glo luminescence, basal, 48 h (AID 1143); conditions: Huh7 HCV replicon, higher = more signal, called active from +8 up or from −8 down;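 also: Huh7 hepatoma cells carrying a hepatitis C replication reporter with no stimulus; test concentration not given here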
[3] = CREB reporter modulators without forskolin, primary screen, cell-based, PC12, CRE-LacZ reporter, unstimulated (AID 1145); conditions: no forskolin, luminescence, 4.5 h, higher = more signal, called active from +8 up or from −8 down
[4] = CREB reporter modulators under forskolin, primary screen, cell-based, PC12, CRE-LacZ reporter, forskolin-stimulated (AID 1146); conditions: luminescence, 4.5 h, higher = more signal, called active from +8 up or from −8 down;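 also: PC12 cells with 6xCRE LacZ reporter stimulated by forskolin 10 µM; beta-galactosidase reporter signal reflecting CREB driven transcription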
[5] = molecular target: Streptavidin (Streptomyces avidinii) (UniProt P22629); test: streptavidin binders on small-molecule microarray, primary screen, artefact control for SMM compound annotation, biophysical, 635/667 nm fluorescence (AID 1147); conditions: streptavidin binding, higher = more signal;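 also: signal reflects streptavidin binding to arrayed compounds as a control protein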
Chain of Streptavidin (Streptomyces avidinii) (P22629 whole entry, looked up): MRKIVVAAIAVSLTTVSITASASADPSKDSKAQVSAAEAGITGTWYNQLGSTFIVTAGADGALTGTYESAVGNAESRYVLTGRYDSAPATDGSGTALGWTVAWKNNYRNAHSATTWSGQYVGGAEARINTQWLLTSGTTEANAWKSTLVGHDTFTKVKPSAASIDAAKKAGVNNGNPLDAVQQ

[6] = small-molecule binders of probe aInhba, primary screen, biochemical, small-molecule microarray, 635/667 nm fluorescence (AID 1148); conditions: higher = more signal;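 also: score merges 667nm spot fluorescence with signal-to-noise for antibody binding to printed compounds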
Torsin-1A (Homo sapiens) [7] = molecular target: Torsin-1A (Homo sapiens) (UniProt O14656); test: torsin A binders from cell lysate, primary screen, small-molecule microarray, wild-type, 635/667 nm (AID 1149); conditions: COS7 hTOR1A-WT lysate, 635 nm fluorescence, higher = more signal
Chain of Torsin-1A (Homo sapiens) (O14656 whole entry, looked up): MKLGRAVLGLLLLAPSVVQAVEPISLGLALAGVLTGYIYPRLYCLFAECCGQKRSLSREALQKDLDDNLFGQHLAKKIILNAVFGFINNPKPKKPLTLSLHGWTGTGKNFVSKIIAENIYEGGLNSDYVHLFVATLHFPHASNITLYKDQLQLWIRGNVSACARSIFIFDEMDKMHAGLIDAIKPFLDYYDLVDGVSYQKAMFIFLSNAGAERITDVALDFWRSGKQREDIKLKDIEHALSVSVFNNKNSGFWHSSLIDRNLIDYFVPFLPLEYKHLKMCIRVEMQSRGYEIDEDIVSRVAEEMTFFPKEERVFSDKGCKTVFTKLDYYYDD

Torsin-1A (Homo sapiens) [8] = molecular target: Torsin-1A (Homo sapiens) (UniProt O14656); test: small-molecule binders of mutant TOR1A in lysate, primary screen, cell lysate, small-molecule microarray, COS7 lysate, 635/667 nm fluorescence (AID 1150); conditions: COS7 hTOR1A mutant lysate, 635 nm fluorescence, higher = more signal;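 also: score pools 667 nm emission and signal to noise measuring lysate protein binding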
[9] = system: Sonic hedgehog protein (Shh); test: small-molecule binders of Shh protein, primary screen, biochemical, small-molecule microarray, 635/667 nm fluorescence (AID 1151); conditions: small-molecule microarray binding, 635 nm fluorescence; higher = more signal;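 also: Shh protein binding to compounds spotted on small-molecule microarray slides; score combines spot fluorescence intensity with signal-to-noise across triplicate slides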
[10] = E. coli DRC41 culture turbidity changes, primary screen, E. coli filamentation inducer project, strain DRC41, OD650, 48 h (AID 1152);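 also: E. coli MC1000 strain DRC41 lacking acrAB efflux pump and sulA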; conditions: E. coli DRC41 (acrAB sulA), higher = more signal, called active from +8 up or from −8 down
[11] = small-molecule binders of probe aLefty1, primary screen, biochemical, small-molecule microarray, 635/667 nm fluorescence (AID 1153); conditions: higher = more signal;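 also: score merges spot fluorescence with signal-to-noise ratio from the scanned slide images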
[12] = PSAC antagonists in infected red cells, primary screen, cell-based, P. falciparum Indochina, OD700, 1 h (AID 1154); conditions: P. falciparum Indochina infected RBC osmotic lysis, higher = more signal, called active from +8 up or from −8 down
[13] = PSAC antagonists in infected red cells, primary screen, cell-based, P. falciparum Indochina, OD700, 2 h (AID 1155);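 also: lysis reports solute entry through the parasite surface anion channel PSAC; channel blockers reduce lysis of infected cells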; conditions: P. falciparum Indochina infected erythrocytes, osmotic lysis OD700; higher = more signal, called active from +8 up or from −8 down
[14] = osmotic lysis modulators in infected erythrocytes, primary screen, PSAC antagonist project, cell-based, P. falciparum Indochina, OD700, 3 h (AID 1156); conditions: higher = more signal, called active from +8 up or from −8 down
[15] = PSAC antagonists in infected red cells, primary screen, cell-based, P. falciparum Indochina, OD700, 18 h (AID 1157); conditions: P. falciparum Indochina infected erythrocytes, osmotic lysis OD700, 18 h; higher = more signal, called active from +8 up or from −8 down
[16] = modulators of S6 phosphorylation in cells, primary screen, cell-based, A549, cytoblot, luminescence, serum-stimulated (AID 1158); conditions: A549 phospho-S6 cytoblot, 5 h, higher = more signal;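 also: serum-stimulated A549 lung adenocarcinoma cells; signal is phosphorylated S6 detected by cytoblot immunostaining with HRP secondary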
[17] = molecular target: NADPH oxidase 2 (Homo sapiens) (UniProt P04839); test: NOX2-dependent H2O2 signal modulators, primary screen, NOX inhibitor project, cell-based, HEK293-NOX2, PMA-stimulated, Amplex Red fluorescence (AID 1159); conditions: 45 min, higher = more signal, called active from +8 up or from −8 down; also: test concentration not given here
Chain of NADPH oxidase 2 (Homo sapiens) (P04839 whole entry, looked up): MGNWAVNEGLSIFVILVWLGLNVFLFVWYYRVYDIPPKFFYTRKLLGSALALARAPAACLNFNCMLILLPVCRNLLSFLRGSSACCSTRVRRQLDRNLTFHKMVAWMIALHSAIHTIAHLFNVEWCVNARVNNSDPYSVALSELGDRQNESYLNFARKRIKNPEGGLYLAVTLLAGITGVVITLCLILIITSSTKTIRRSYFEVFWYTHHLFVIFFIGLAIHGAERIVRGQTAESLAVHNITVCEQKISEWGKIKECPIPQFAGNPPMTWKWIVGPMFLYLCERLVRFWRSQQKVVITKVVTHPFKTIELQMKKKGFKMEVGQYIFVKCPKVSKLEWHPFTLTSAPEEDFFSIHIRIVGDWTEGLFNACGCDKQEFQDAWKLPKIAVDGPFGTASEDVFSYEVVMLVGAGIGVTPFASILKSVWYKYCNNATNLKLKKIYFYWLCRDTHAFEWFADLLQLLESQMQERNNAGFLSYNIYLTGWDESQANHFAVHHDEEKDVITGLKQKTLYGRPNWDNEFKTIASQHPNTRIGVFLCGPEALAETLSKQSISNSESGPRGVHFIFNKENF

[18] = molecular target: NADPH oxidase 4 (Homo sapiens) (UniProt Q9NPH5); test: NOX4-dependent H2O2 signal modulators, primary screen, NOX inhibitor project, cell-based, HEK293-NOX4, tetracycline-induced, Amplex Red fluorescence (AID 1160); conditions: 45 min, higher = more signal, called active from +8 up or from −8 down
Chain of NADPH oxidase 4 (Homo sapiens) (Q9NPH5 whole entry, looked up): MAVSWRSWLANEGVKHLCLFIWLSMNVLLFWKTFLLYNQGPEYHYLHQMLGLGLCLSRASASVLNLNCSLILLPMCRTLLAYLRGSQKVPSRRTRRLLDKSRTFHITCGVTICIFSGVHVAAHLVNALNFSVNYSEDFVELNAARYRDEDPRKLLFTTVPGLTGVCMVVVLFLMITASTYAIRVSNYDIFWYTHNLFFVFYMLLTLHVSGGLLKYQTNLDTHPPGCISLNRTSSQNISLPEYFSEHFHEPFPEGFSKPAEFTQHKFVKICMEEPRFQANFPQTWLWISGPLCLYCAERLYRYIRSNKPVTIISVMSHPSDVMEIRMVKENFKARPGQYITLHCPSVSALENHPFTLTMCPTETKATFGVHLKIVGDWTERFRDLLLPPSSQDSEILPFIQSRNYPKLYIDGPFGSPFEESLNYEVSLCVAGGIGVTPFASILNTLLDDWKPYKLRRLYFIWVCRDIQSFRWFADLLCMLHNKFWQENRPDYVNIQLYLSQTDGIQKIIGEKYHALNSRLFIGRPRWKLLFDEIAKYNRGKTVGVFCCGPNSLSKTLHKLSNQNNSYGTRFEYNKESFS

[19] = molecular target: NADPH oxidase 5 (Homo sapiens) (UniProt Q96PH1); test: NOX5-dependent H2O2 signal modulators, primary screen, NOX inhibitor project, cell-based, HEK293-NOX5, Amplex Red fluorescence (AID 1161); conditions: HEK293-NOX5, ionomycin, 45 min, higher = more signal
Chain of NADPH oxidase 5 (Homo sapiens) (Q96PH1 whole entry, looked up): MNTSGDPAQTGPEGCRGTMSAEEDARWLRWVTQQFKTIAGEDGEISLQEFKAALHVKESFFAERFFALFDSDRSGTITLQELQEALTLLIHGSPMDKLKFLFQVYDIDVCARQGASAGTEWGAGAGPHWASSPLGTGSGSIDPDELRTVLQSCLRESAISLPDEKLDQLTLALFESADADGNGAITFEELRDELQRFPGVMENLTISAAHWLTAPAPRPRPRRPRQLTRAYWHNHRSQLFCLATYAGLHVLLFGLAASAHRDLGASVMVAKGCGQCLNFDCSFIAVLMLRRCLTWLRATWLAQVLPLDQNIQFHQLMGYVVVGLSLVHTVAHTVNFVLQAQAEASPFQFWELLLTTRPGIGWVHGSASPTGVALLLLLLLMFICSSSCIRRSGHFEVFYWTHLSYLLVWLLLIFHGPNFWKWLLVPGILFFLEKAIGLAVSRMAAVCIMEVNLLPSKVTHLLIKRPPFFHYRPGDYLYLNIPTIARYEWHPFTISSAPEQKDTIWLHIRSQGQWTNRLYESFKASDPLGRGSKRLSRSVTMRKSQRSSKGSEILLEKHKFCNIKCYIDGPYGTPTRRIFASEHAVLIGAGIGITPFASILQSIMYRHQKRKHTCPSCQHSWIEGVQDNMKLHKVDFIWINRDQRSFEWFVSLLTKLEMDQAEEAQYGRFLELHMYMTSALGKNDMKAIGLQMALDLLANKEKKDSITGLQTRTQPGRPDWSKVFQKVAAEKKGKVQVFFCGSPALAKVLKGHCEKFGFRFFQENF

[20] = A549 cell viability effects, profiling panel, calcein-AM fluorescence, 48 h, basal (AID 1162); conditions: higher = more signal; also: test concentration not given here

Compound | composite z-score [1] | z-score [2] | z-score [3] | z-score [4] | composite z-score [5] | composite z-score [6] | composite z-score (Torsin-1A (Homo sapiens) [7]) | composite z-score (Torsin-1A (Homo sapiens) [8]) | composite z-score [9] | z-score [10] | composite z-score [11] | z-score [12] | z-score [13] | z-score [14] | z-score [15] | z-score [16] | z-score [17] | z-score [18] | z-score [19] | z-score [20]
Cc1ccc(S[C@]2(C(=O)NC3CC3)CC(=O)N(Cc3ccccc3C(F)(F)F)[C@@H]2c2ccc(CO)cc2I)cc1 | 0.132 | -2.54 (inactive) | -0.114 (inactive) | -0.479 (inactive) | -0.297 | -0.0523 | -0.0139 | 0.231 | 0.385 | 2.31 (inactive) | 0.309 | 5.75 (inactive) | -0.15 (inactive) | 0.693 (inactive) | -1.31 (inactive) | 1.8 | 1.42 (inactive) | -2.36 (inactive) | 1.21 | 0.243
C#CCN1C(C(=O)OCC)OC[C@H]1c1ccccc1 (stereo not given in full) | 0.0718 | -2.25 (inactive) | 1.12 (inactive) | -0.678 (inactive) | -0.0517 | 0.195 | 3.34 | 3.27 | 0.789 | 2.39 (inactive) | -0.0061 | 0.0429 (inactive) | -1.18 (inactive) | 0.696 (inactive) | -2.37 (inactive) | 1.01 | 0.413 (inactive) | 0.918 (inactive) | -0.727 | 0.208
COc1ccc(C#Cc2ccc3c(c2)[C@]2(C(=O)N3)[C@H](c3ccc(O)cc3)N3[C@H](c4ccccc4)[C@H](c4ccccc4)OC(=O)[C@H]3[C@@H]2C(N)=O)cc1 | 0.295 | -5.1 (inactive) | 0.209 (inactive) | -0.532 (inactive) | -0.881 | -0.153 | 0.255 | -0.0088 | -0.301 | 1.63 (inactive) | -0.147 | 2.89 (inactive) | 1.58 (inactive) | 0.672 (inactive) | 1.23 (inactive) | 0.76 | 1.76 (inactive) | -1.43 (inactive) | 0.618 | -1.55
C=CCNC(=O)[C@@H]1[C@H]2C(=O)O[C@H](c3ccccc3)[C@H](c3ccccc3)N2[C@H](c2ccc(O)cc2)[C@@]12C(=O)N(C(=O)OCCOC)c1ccc(C#Cc3ccc(OC)cc3)cc12 | 0.334 | -2.94 (inactive) | -0.203 (inactive) | 0.417 (inactive) | 0.256 | 0.0627 | 0.808 | 0.54 | 1.06 | 1.58 (inactive) | -0.0222 | 2.52 (inactive) | 1.19 (inactive) | -0.264 (inactive) | 0.804 (inactive) | -0.0456 | 0.957 (inactive) | -0.276 (inactive) | 1.9 | -0.413
C[N+](C)(C)CCCCNC(=O)[C@@H]1C[C@@H]2C(=O)NCC(=O)N2[C@@H]1c1cccc(OCCO)c1 | 0.857 | -1.08 (inactive) | -0.939 (inactive) | -0.689 (inactive) | 0.461 | 0.124 | 1.87 | 1.1 | 2.16 | 1.78 (inactive) | -0.221 | 2.68 (inactive) | -1.12 (inactive) | -2.75 (inactive) | -1.98 (inactive) | 0.855 | -1.42 (inactive) | -0.57 (inactive) | 0.766 | 1.59
C=CC[C@]1(C(=O)N(C)C)N=C(c2ccc(OCCCO)cc2)O[C@H]1c1ccccc1CN=[N+]=[N-] | 0.508 | -1.79 (inactive) | 2.8 (inactive) | -1.16 (inactive) | 1.39 | 0.0388 | 0.581 | 1.1 | 0.0463 | 1.19 (inactive) | -0.237 | 11.8 (active) | 1.47 (inactive) | 2.63 (inactive) | 0.817 (inactive) | 0.434 | 1.23 (inactive) | 0.653 (inactive) | -1.25 | 0.937
COCCCN1C(=O)[C@@]2(Cc3ccccc31)c1ccccc1C(=O)N(Cc1ccccc1Cl)[C@H]2c1ccc(CO)cc1 | 0 | -1.33 (inactive) | -0.179 (inactive) | -0.415 (inactive) | -0.733 | -0.108 | -0.471 | 0.0439 | 0.0161 | 3.46 (inactive) | 0.0053 | 0.399 (inactive) | -0.277 (inactive) | -0.992 (inactive) | -0.85 (inactive) | 1.34 | -2.48 (inactive) | 0.163 (inactive) | 1.65 | 1.54
CC(C)C(=C=CC[C@@H](O)c1ccc(CO)o1)CCO | 0.502 | -0.105 (inactive) | 0.681 (inactive) | -1.82 (inactive) | -0.294 | -0.0986 | 1.65 | 0.289 | 1.48 | 1.38 (inactive) | -0.147 | 1.95 (inactive) | 0.236 (inactive) | 0.311 (inactive) | 0.0124 (inactive) | -0.109 | 1.62 (inactive) | 1.64 (inactive) | 1.49 | 2.76
COC(=O)C1=CC(c2ccc(CO)cc2)=CC(c2cccs2)N(C)C=C1C(=O)OC (stereo not given) | -0.246 | -3.59 (inactive) | -0.348 (inactive) | -0.534 (inactive) | 0.295 | -0.0471 | 0.503 | 0.634 | 0.335 | 2.46 (inactive) | 0.571 | 6.76 (inactive) | 0.0213 (inactive) | -0.64 (inactive) | -1.49 (inactive) | 1.67 | -1.48 (inactive) | -2.33 (inactive) | -1.44 | 0.126
